GCN5L2 inh = qHTS Assay for Inhibitors of GCN5L2; Histone acetyltransferase KAT2A (Homo sapiens), Q92830; GCN5L2 HAT assay, ThioGlo1 CoA-SH fluorescence; Potency, µM (series often up to 58.9 µM), most hits filed as inhibitors; 0.21% of 390,000 active; AID 504327, 2011
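ThioGlo1-coupled HAT assay: 20nM GCN5L2, 70uM acetyl-CoA, 75uM H3(1-25) peptide, pH 7.5. Fluorescence read at 340/540nm at start and after 20 min at room temperature.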
WRN helicase inh = qHTS for Inhibitors of WRN Helicase; WRN helicase unwinding, fluorescent forked duplex, kinetic; Bifunctional 3'-5' exonuclease/ATP-dependent helicase WRN (Homo sapiens), Q14191; 0.46% of 360,000 active; Potency, µM (titrated, usually from 114 µM), most hits filed as inhibitors; also: nearly all actives have a fitted effect of over 55% in size
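WRN at 20 nM final was preincubated with compound for 15 min at room temperature; reaction started with 100 nM forked duplex oligonucleotide carrying fluorophore and quencher plus 2 mM ATP (final). Unwinding followed kinetically by red fluorescence (ex 525/em 598 nm).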
BLM helicase inh = qHTS Assay for Inhibitors of Bloom's syndrome helicase (BLM). AID 2528, 2010. recombinant BLM DNA unwinding, fluorescence dequenching. 0.2% of 350,000 active. RecQ-like DNA helicase BLM (Homo sapiens), P54132. Potency, µM (series often up to 56.1 µM), actives largely listed as inhibitors; also: nearly all actives have a fitted effect of over 35% in size
RECQ1 helicase = qHTS Assay for Inhibitors of RecQ-Like Dna Helicase 1 (RECQ1); RECQ1 DNA unwinding, red fluorescence kinetic read; Potency, µM (highest dose often 57.3 µM), actives largely listed as inhibitors; 0.54% of 240,000 active; AID 2549, 2010; also: nearly all actives have a fitted effect of over 30% in size
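RECQ1T1 50 nM; forked duplex (20 bp + 30-nt ss tails) 200 nM, ATP 2 mM final; pH 8.0, 2 mM MgCl2, 2.5 ug/ml poly(dI-dC); 15 min compound preincubation; discontinuous kinetic read over 2 h at RT.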
ERG-DNA inh = qHTS for Small Molecule Inhibitors of the ERG Ets/DNA interaction. AID 624246, 2012. 0.028% of 370,000 active. fluorescence polarization, His-ERG Ets domain / labelled DNA. Potency, µM (top dose mostly 76.9 µM), most hits filed as inhibitors; active = well fitted inhibition curve with a large enough effect in the polarisation, with a control signal flat; inconclusive = small, poorly fitted or top-dose-only effect, or effect the other way, or a change in a side signal; inactive = no such curve, though single readings can be large or run the other way; the % refers to the polarisation;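 also: polarization taken with two DNA probes labelled with fluorescein and Texas red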
Target sequence (P11308 whole entry, looked up, the tested form may be a part): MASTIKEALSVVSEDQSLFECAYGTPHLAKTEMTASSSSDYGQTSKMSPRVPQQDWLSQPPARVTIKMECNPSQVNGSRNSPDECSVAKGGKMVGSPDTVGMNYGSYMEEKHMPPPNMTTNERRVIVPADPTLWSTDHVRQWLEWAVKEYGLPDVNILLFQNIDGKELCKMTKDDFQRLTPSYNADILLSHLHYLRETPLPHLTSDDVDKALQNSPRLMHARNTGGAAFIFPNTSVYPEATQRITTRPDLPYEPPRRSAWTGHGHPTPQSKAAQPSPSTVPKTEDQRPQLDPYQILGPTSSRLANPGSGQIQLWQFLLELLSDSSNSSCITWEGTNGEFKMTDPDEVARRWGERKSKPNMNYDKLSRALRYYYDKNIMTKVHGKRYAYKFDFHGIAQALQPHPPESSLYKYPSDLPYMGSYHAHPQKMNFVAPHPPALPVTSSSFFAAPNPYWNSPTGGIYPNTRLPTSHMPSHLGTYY
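His-tagged ERG Ets domain (1 uM in the protein solution; 300mM KCl, 50mM Tris-HCl, 1mM EDTA, 1mM DTT, pH 7.5) received compound, then a probe mix of 5 nM fluorescein-DNA and 100nM Texas-615-DNA. Fluorescence polarization was read for both dyes.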
APE1 inh = qHTS Assay for Inhibitors of the Human Apurinic/apyrimidinic Endonuclease 1 (APE1) | AID 2517, 2012 | Potency, µM (titrated, usually from 65.8 µM), hits mostly inhibitors | 0.35% of 350,000 active | recombinant APE1, TAMRA/BHQ-2 abasic DNA cleavage fluorescence | DNA repair nuclease/redox regulator APEX1 (Homo sapiens), P27695; also: nearly all actives have a fitted effect of over 55% in size
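APE1 at 0.75 nM preincubated 15 min at room temperature with compound. Reaction then started with 50 nM double-stranded THF-abasic substrate labelled with TAMRA/BHQ-2, and 525/598 nm fluorescence read kinetically. Activity taken as third-minus-first read difference, normalized to DMSO and NSC13755 controls.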
Large screens that a line does not name were inactive; ! = a repeat was not active. The list is not random: actives were taken first. Their share in the collection is about 0.88%. Unless noted, calls follow the shape of the dose curve; as a rule, active = well fitted curve in the direction sought with a large enough effect; inconclusive = small, poorly fitted or top-dose-only effect, or another doubt; inactive = no such curve, though single readings can be large; an effect the other way counts as inactive or inconclusive.

O=C1C(Cl)=C(Nc2ccccc2)C(=O)c2ccccc21	none
CC[C@H](C)[C@H](NC(=O)CNC(=O)[C@H](CCCNC(=N)N)NC(=O)[C@H](CO)NC(=O)[C@H](C)NC(=O)[C@H](Cc1ccc(O)cc1)NC(=O)[C@H](Cc1c[nH]c2ccccc12)NC(=O)[C@H](C)NC(=O)[C@@H]1CCCN1C(=O)[C@H](CC(N)=O)NC(=O)[C@@H](NC(=O)[C@H](CC(=O)O)NC(=O)[C@@H]1CCCN1C(=O)[C@@H](NC(=O)[C@H](CCCNC(=N)N)NC(=O)[C@@H](NC(=O)[C@H](CCC(=O)O)NC(=O)[C@H](CCSC)NC(=O)[C@H](CO)NC(=O)[C@H](Cc1cnc[nH]1)NC(=O)[C@H](CCCNC(=N)N)NC(=O)[C@H](Cc1cnc[nH]1)NC(=O)[C@@H](NC(=O)[C@H](CCCNC(=N)N)NC(=O)[C@@H](N)CO)[C@@H](C)O)[C@@H](C)CC)[C@@H](C)O)[C@@H](C)CC)C(=O)N[C@@H](CCCNC(=N)N)C(=O)N1CCC[C@H]1C(=O)N[C@H](C(=O)NCC(=O)N[C@@H](CCCNC(=N)N)C(=O)N[C@@H](Cc1ccccc1)C(N)=O)C(C)C	none (no result: WRN helicase inh, ERG-DNA inh)
O=C1c2ccccc2C(=O)c2c(O)ccc(O)c21	none (no result: GCN5L2 inh, WRN helicase inh, ERG-DNA inh)
O=C1c2ccccc2C(=O)c2c(O)c(O)cc(O)c21	GCN5L2 inh 7.9µM!, RECQ1 helicase 6.3µM, APE1 inh 19µM
Cc1ccc(NC(=O)CCS(=O)(=O)c2cc(Br)cc3c2N(C(=O)C2CC2)CC3)cc1	none (no result: WRN helicase inh, RECQ1 helicase, APE1 inh)
COc1ccc(Oc2ncc3nc(-c4cccs4)c(=O)n(CCC#N)c3n2)cc1	none (no result: WRN helicase inh, ERG-DNA inh)
COc1ncc2nc(-c3cccs3)c(=O)n(CCC#N)c2n1	GCN5L2 inh 35µM (no result: WRN helicase inh, ERG-DNA inh)
O=S(=O)(CCc1ccccc1)c1nc2ccccc2s1	none (no result: GCN5L2 inh, WRN helicase inh, ERG-DNA inh)
O=C(O)/C=C(/c1ccccc1)C(F)(F)F	none (no result: GCN5L2 inh, BLM helicase inh, RECQ1 helicase, APE1 inh)
c1cn(-c2cc(-c3ccc4c(c3)OCO4)ncn2)cn1	GCN5L2 inh inconclusive, APE1 inh 8.9µM (no result: WRN helicase inh, ERG-DNA inh)
OCCN(Cc1ccccc1)Cc1ccccc1Cl	none
COc1ccc(-c2cc3ccc(O)c(CN4CCCC4)c3oc2=O)cc1OC	GCN5L2 inh 14µM (no result: WRN helicase inh, RECQ1 helicase, APE1 inh)
CN(CCO)c1ccc(C=NNc2ccc([N+](=O)[O-])cc2S(=O)(=O)Nc2ccccc2C(=O)O)cc1	GCN5L2 inh inconclusive, WRN helicase inh 45µM (no result: BLM helicase inh, RECQ1 helicase)
COc1cccc(-c2nccc(NCCc3c[nH]c4ccc(OC)cc34)n2)c1	GCN5L2 inh inconclusive (no result: WRN helicase inh, ERG-DNA inh)
O=c1c(/C=C(\O)c2ccccc2)nc2ccccc2n1-c1ccccc1	WRN helicase inh 56µM, RECQ1 helicase inconclusive
Cc1ccc2[nH]c(C)c(/C=C/c3cc[n+](C)cc3)c2c1	none (no result: RECQ1 helicase)
COc1ccc(-n2c(=O)c(-c3cccs3)nc3cnc(N4CCOCC4)nc32)cc1	none (no result: WRN helicase inh, ERG-DNA inh)
N=C1/C(=C/c2ccc(-c3cccc(C(=O)O)c3)o2)C(=O)N=C2SC(CC(=O)N3CCOCC3)=NN12	WRN helicase inh 22µM, APE1 inh inconclusive (no result: RECQ1 helicase)
COc1ccc(-n2cccc2/C=C2/NC(=O)N(c3cccc(Cl)c3)C2=O)cc1	none
O=c1oc2c(CN3CCN(CCO)CC3)c(O)ccc2cc1-c1ccccc1	GCN5L2 inh 32µM (no result: WRN helicase inh, RECQ1 helicase, APE1 inh)
COC1=C(OC)C(=O)c2ccccc2C1=O	none (no result: WRN helicase inh, BLM helicase inh, ERG-DNA inh)
CCOc1ccc(C=NNc2ccc(S(=O)(=O)Nc3ccccc3C(=O)O)cc2[N+](=O)[O-])cc1OC	GCN5L2 inh inconclusive, WRN helicase inh inconclusive, APE1 inh 17µM (no result: BLM helicase inh, RECQ1 helicase)
CC(=O)Nc1cc(NC(C)=O)cc(C(=O)N2CCCC3CCCCC32)c1 (centres undefined)	WRN helicase inh inconclusive, APE1 inh 17µM (no result: RECQ1 helicase)
